Reference: PubChem BioAssay (NCATS)
Unmarked numbers belong to inactive results. Records with an inconclusive call do not appear. Activity calls are given as the source filed them. Unless noted, calls come from the whole dose curve; as a rule, active = well fitted curve in either direction with a large enough effect (not every such curve was filed as active); inconclusive = small, poorly fitted or top-dose-only effect, or another doubt; inactive = flat fitted curve, though single readings scatter.

Legend:
[1] = target: Lysosomal acid glucosylceramidase (Homo sapiens) (UniProt P04062); assay: Glucocerebrosidase-p2 (AID 348; in the data active = potency below about 10 µM; note: potency is the fitted concentration of half-maximal effect); settings: purified GBA, blue fluorogenic substrate, 40 min
Chain of Lysosomal acid glucosylceramidase (Homo sapiens) (P04062 whole entry, looked up): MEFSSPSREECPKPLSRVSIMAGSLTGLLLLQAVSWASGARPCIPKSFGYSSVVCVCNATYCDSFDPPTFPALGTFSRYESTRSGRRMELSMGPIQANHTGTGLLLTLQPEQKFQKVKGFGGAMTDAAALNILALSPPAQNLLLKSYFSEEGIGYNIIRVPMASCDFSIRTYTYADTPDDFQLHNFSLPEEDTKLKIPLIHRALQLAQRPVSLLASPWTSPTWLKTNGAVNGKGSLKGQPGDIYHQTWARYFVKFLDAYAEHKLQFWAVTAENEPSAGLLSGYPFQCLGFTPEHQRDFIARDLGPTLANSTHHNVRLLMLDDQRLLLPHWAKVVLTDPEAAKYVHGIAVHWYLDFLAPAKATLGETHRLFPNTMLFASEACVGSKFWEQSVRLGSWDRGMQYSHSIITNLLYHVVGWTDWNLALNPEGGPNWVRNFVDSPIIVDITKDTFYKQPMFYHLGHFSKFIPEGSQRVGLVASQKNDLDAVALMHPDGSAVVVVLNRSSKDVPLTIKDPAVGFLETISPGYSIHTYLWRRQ
Method in brief: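 Compounds titrated from 0.6 nM upwards against 0.2 nM enzyme in pH 5.9 citric acid/KH2PO4, taurocholate, tween-20; blue fluorogenic substrate 80 uM, 40 min room temperature, stopped and read Ex 365/Em 440 for AC50.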

[2] = AP1 Signaling Pathway (AID 357); settings: ME-180 AP-1-bla reporter, EGF-induced, beta-lactamase ratio, 5 h; at 7.69 µM (top of the series) unless noted;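 note: ME-180 reporter cells stimulated with EGF at its EC50 level; % is set by controls: 0 for no effect and ±100 for the full control effect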
Method in brief: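 In this screen, ME-180 cells in Opti-MEM with 0.5% dialyzed FBS received EC50 EGF and compound titrations for 5 h. AP-1 reporter beta-lactamase was detected via CCF4 ratio, giving AC50 for positive and negative modulators.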

[3] = NFAT Signaling Pathway (AID 444); settings: Jurkat NFAT-bla M1, carbachol, beta-lactamase ratio, 5 h; at 7.69 µM (top of the series) unless noted;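 note: carbachol stimulus at about its EC50 of 1 µM final; % is set by controls: 0 for no effect and ±100 for the full control effect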
Method in brief: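 Jurkat cells carrying an NFAT-driven β-lactamase reporter and co-transfected muscarinic M1 receptor were treated with compound plus carbachol (1 uM final, an EC50 level) for 5 h at 37 °C. CCF4 loading followed for 1 h at RT; 460/530 nm ratio gave %activity.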

[4] = Stat Signaling Pathway (AID 446); settings: ME-180 SIE beta-lactamase reporter, IL-6 stimulated, 5 h; at 7.69 µM (top of the series) unless noted;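 note: ME-180 cervical cancer cells given 40 pM IL-6 alongside compound; SIE-controlled beta-lactamase reporter measured as 460/530 nm FRET emission ratio; % is set by controls: 0 for no effect and ±100 for the full control effect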
Method in brief: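 Screening format detects activators and inhibitors alike: ME-180 SIE-bla cells stimulated at 40 pM IL-6 for 5 hrs with compound, then dual-emission beta-lactamase read at 405 nm excitation.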

[5] = target: Glucocorticoid receptor (Homo sapiens) (UniProt P04150); assay: GR-GFP Redistribution (AID 450;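 active = compounds whose dose series gives a full or clear partial fitted curve of increased nuclear translocation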; note: potency is the fitted concentration of half-maximal effect); settings: U2OS GR-GFP nuclear translocation, laser cytometry, 2 h
Chain of Glucocorticoid receptor (Homo sapiens) (P04150 whole entry, looked up, the tested form may be a part): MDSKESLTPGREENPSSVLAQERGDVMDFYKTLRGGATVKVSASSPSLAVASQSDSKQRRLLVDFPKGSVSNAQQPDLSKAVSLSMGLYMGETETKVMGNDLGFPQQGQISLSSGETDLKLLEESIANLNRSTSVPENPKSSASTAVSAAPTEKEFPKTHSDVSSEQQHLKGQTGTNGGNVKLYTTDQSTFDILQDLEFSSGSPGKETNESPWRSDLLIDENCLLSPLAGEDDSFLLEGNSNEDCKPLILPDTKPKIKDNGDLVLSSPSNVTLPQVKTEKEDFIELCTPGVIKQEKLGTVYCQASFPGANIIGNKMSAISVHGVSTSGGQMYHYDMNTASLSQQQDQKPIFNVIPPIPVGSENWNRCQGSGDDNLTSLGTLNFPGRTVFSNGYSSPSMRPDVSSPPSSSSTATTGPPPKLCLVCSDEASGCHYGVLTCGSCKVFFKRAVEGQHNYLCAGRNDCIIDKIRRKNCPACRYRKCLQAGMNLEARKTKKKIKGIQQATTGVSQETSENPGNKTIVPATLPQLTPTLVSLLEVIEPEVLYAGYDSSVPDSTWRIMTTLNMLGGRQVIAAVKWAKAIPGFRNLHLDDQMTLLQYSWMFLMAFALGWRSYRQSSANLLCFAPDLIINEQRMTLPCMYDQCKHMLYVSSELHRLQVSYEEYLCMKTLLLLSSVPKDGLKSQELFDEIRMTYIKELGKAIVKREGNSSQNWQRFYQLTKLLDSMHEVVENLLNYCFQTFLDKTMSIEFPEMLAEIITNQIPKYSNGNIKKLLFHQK

[6] = target: Glucocorticoid receptor (Homo sapiens) (UniProt P04150); assay: GR-EFC Redistribution (AID 451; calls by dose curve; note: potency is the fitted concentration of half-maximal effect); settings: CHO-K1 GR-EFC translocation, beta-gal luminescence, 2 h
Method in brief: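 CHO-K1 cells stably expressing nuclear-localized β-gal enzyme acceptor and GR fused C-terminally to the enzyme donor fragment; ligand-driven nuclear translocation restores β-gal by complementation. Compounds titrated up to 46 uM final, 2 h at 37 °C; luminescence read.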

[7] = target: Mitogen-activated protein kinase 10 (Mus musculus) (UniProt Q61831); assay: JNK3 AlphaScreen Assay (AID 530); settings: JNK3 lysate, c-Jun phosphorylation; series mostly up to 57.1 µM;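 note: kinase came from lysate of stimulated human HepG2 cells; signal reports phosphorylation of biotinylated GST-cJun 1-79 at Ser73 with 10 µM ATP; % is set by controls: 0 for no effect and ±100 for the full control effect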
Method in brief: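 Inhibitors reduce antibody binding to phosphorylated biotin-cJun, lowering AlphaScreen luminescence. Lysates from HepG2 cells pre-activated by IL-1beta plus TNF-alpha supplied JNK3; compounds were titrated.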

[8] = target: 3',5'-cyclic-AMP phosphodiesterase 4B (Homo sapiens) (UniProt Q07343); assay: qHTS Assay for Inhibitors of PDE-IV (AID 607; active = well fitted activation curve with a large enough effect in the main read-out, with a control signal flat, not every such curve was filed as active; note: % of control where 0% means no effect); settings: HEK293 ACTOne CNG channel cells, membrane potential fluorescence; series mostly up to 22.9 µM
Chain of 3',5'-cyclic-AMP phosphodiesterase 4B (Homo sapiens) (Q07343 whole entry, looked up): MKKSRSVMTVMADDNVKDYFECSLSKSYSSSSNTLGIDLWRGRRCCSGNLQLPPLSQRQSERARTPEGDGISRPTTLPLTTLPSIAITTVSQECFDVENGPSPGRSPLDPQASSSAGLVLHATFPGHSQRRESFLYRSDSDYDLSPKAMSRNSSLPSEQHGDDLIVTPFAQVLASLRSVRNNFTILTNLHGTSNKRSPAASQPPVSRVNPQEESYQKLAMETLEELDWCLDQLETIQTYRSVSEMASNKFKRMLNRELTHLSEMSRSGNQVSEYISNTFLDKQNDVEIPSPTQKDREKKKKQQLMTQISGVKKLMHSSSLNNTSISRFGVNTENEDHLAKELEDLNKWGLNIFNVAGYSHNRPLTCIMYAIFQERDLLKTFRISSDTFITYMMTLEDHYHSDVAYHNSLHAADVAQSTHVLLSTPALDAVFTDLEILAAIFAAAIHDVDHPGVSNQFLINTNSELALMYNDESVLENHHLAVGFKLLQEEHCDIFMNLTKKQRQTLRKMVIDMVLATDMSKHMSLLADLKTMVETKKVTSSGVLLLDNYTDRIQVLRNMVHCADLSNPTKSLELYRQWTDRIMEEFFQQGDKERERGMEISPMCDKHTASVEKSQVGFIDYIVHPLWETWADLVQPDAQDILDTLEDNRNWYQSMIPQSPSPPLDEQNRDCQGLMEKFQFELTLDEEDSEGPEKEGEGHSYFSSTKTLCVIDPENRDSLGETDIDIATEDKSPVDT
Method in brief: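 The readout is membrane depolarisation from a cAMP-sensing CNG channel, detected with a potential dye at ex 535/em 590. Cells were HEK293-derived (endogenous PDE-IV) at 1000 cells/well, titrated up to 22.9 uM final.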

[9] = target: Dual specificity protein kinase CLK4 (Homo sapiens) (UniProt Q9HAZ1); assay: qHTS Assay for Inhibitors of CDC-like Kinase 4 (ADP-FP Assay) (AID 1795; active = well fitted curve in the direction sought with a large enough effect; an effect the other way counts as inactive or inconclusive;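 note: recombinant human CLK4 phosphorylating RS repeat peptide at 1 µM ATP; % is set by controls: 0 for no effect and ±100 for the full control effect; nearly all actives have a fitted effect of over 60% in size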); settings: Transcreener ADP fluorescence polarization; series mostly up to 50 µM
Chain of Dual specificity protein kinase CLK4 (Homo sapiens) (Q9HAZ1 whole entry, looked up): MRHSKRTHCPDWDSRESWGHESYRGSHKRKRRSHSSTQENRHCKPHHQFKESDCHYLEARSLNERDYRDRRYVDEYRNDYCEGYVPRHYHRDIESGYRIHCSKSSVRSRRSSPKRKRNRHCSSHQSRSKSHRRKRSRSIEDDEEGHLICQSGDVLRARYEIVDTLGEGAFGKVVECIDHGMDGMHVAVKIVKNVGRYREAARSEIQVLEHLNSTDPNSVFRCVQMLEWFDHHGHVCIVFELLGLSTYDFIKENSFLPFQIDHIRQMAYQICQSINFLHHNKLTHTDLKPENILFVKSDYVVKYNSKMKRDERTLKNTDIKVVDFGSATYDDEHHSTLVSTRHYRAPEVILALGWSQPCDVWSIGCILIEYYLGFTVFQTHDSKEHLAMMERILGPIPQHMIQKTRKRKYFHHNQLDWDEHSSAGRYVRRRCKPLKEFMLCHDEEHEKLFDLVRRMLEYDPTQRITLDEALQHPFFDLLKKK
Method in brief: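 Recombinant Clk4 (6.25 nM) phosphorylated 100 uM RS repeat peptide with 1 uM ATP in 25 mM Tris pH 7.5, 10 mM MgCl2, 0.5 mM EGTA, 2.5 mM DTT, 0.01% Triton X-100 for 1 h. ADP was detected by Transcreener ADP2 competitive fluorescence polarization after 30 min at room temperature.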

[10] = target: Ubiquitin carboxyl-terminal hydrolase 1 (Homo sapiens) (UniProt O94782); assay: Inhibitors of USP1/UAF1: Pilot qHTS (AID 504865; active = well fitted curve in the direction sought with a large enough effect; an effect the other way counts as inactive or inconclusive;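 note: rhodamine fluorescence freed from ubiquitin-rhodamine substrate followed over time; top concentration of the series differs between compounds; % is set by controls: 0 for no effect and ±100 for the full control effect; nearly all actives have a fitted effect of over 35% in size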); settings: purified USP1/UAF1, Ub-rhodamine cleavage fluorescence; series mostly up to 54.9 µM
Chain of Ubiquitin carboxyl-terminal hydrolase 1 (Homo sapiens) (O94782 whole entry, looked up): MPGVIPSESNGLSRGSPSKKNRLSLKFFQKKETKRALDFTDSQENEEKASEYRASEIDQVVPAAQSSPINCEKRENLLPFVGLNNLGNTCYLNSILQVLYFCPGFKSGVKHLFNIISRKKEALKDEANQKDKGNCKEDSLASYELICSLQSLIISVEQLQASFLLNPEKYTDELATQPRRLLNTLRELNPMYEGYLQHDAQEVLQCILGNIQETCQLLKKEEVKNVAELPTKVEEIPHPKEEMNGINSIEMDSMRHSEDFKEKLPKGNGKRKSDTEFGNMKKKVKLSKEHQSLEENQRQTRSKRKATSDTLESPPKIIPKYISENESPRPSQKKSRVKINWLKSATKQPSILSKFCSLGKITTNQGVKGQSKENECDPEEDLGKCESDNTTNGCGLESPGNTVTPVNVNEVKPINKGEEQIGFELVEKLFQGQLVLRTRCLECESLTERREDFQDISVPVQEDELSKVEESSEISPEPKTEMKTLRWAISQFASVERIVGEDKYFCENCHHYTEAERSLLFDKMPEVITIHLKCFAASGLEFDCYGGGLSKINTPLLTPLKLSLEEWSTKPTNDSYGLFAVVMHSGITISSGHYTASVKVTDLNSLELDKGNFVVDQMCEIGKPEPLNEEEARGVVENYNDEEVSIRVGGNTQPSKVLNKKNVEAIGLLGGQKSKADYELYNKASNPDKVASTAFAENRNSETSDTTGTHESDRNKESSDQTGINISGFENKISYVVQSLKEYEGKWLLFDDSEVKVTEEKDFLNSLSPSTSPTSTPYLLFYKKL
Method in brief: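 USP1/UAF1 complex at 1 nM preincubated 15 min at room temperature with compound, then Ub-Rho substrate added at 150 nM final. Fluorescence (480/540 nm) read kinetically in 50 mM HEPES pH 7.8, 0.5 mM EDTA, 1 mM TCEP, 0.1 mg/ml BSA, 0.01% Tween-20.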

[11] = Primary qHTS for small molecule stabilizers of the endoplasmic reticulum resident proteome: Secreted ER Calcium Modulated Protein (SERCaMP) assay (AID 1508630; active = well fitted curve in the direction sought with a large enough effect; an effect the other way counts as inactive or inconclusive; note: % is set by controls: 0 for no effect and ±100 for the full control effect); settings: SH-SY5Y GLuc-SERCaMP (Gaussia luciferase released on ER calcium loss) secretion, thapsigargin, luminescence; series mostly up to 38.4 µM
Method in brief: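 GLuc-SERCaMP-expressing SH-SY5Y cells, pretreated 16 h with compound, are challenged with thapsigargin to empty ER calcium stores; after 4 h, coelenterazine is added directly to the medium and luminescence is imaged.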

[12] = target: Cytochrome P450 1A2 (Homo sapiens) (UniProt P05177); assay: p450-cyp1a2 (AID 410; calls by dose curve; note: potency is the fitted concentration of half-maximal effect); settings: recombinant CYP1A2, luciferin-ME demethylation, luminescence; series mostly up to 57 µM
Chain of Cytochrome P450 1A2 (Homo sapiens) (P05177 whole entry, looked up): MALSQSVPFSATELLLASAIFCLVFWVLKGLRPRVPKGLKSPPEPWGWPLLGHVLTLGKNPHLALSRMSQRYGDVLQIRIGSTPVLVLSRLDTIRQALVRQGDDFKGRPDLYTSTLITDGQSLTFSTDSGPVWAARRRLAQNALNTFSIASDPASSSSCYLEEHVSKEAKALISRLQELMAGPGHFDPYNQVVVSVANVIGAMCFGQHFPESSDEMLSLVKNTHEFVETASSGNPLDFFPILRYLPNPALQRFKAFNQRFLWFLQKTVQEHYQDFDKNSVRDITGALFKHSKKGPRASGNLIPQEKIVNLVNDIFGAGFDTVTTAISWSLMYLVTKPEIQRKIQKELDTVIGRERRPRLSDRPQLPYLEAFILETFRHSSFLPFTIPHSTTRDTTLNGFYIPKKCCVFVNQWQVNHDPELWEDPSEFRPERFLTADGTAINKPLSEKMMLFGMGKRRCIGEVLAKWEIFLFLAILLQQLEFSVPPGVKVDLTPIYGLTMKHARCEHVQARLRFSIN
Method in brief: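 Luminescent readout of luciferin formed from Luciferin-ME by human CYP1A2; data normalized against complete inhibition by 57 uM furafylline. Enzyme 20nM, substrate 100uM at Km, 100mM KPO4 buffer, 60 min reaction at room temperature.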

[13] = target: Cytochrome P450 3A4 (Homo sapiens) (UniProt P08684); assay: qHTS Assay for Activators of Cytochrome P450 3A4 (AID 885; active = well fitted curve in the direction sought with a large enough effect; an effect the other way counts as inactive or inconclusive; note: nearly all actives have a fitted effect of over 65% in size); settings: recombinant CYP3A4, Luciferin-PPXE luminescence, 60 min; series mostly up to 57.1 µM
Chain of Cytochrome P450 3A4 (Homo sapiens) (P08684 whole entry, looked up): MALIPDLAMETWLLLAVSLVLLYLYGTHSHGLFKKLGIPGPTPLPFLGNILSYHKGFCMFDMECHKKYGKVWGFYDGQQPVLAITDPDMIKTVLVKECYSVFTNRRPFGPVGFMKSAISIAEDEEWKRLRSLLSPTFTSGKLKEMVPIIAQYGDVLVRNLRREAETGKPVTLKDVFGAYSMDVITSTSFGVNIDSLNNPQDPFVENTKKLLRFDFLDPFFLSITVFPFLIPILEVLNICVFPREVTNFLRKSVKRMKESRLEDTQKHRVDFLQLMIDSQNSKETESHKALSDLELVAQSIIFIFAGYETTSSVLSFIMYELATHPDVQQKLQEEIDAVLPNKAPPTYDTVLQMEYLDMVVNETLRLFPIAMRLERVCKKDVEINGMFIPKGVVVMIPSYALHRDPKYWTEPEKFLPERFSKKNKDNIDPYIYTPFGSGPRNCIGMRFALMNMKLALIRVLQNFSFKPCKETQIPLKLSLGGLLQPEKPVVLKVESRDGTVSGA
Method in brief: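 Steps: enzyme/substrate mix dispensed; compound added, 10 min RT; NADPH regeneration solution added, 60 min RT; luciferin detection buffer stops reaction; 20 min later luminescence measured.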

[14] = qHTS Assay for Identification of Small Molecule Agonists for Hypoxia Response Element Signaling Pathway (AID 914; active = well fitted activation curve with a large enough effect in the signal ratio, with a control signal flat, not every such curve was filed as active; the % refers to the signal ratio; note: potency is the fitted concentration of half-maximal effect); settings: ME-180 (cervical carcinoma) HRE-bla reporter, beta-lactamase ratio, CoCl2, 17 h; activation: active compounds read high
Method in brief: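 Positive modulation of EC50 CoCl2-induced hypoxia response element signaling is measured in ME-180 cells with a beta-lactamase reporter. Compounds are titrated, incubation runs 17 hours, and %Activity derives from the blue/green ratio.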

## COCCn1c(=O)cnc2cnc(N(C)C)nc21
[1]
  Potency: > 11.4 µM
[2]
  activity change, negative = inhibition: 8.38%
[3]
  activity change, negative = inhibition: 7.07%
[4]
  activity, negative = inhibition: -2.06%
[5]
  Potency: > 9.22 µM
[6]
  Potency: > 46 µM
[7]
  Potency: inactive
[8]
  Potency: inactive
[9]
  Potency: inactive
[10]
  Potency: inactive
[11]
  outcome: inactive

## CCNc1ncc2nc(-c3cccs3)c(=O)n(C[C@H]3CCCO3)c2n1
[1]
  Potency: > 11.4 µM
[2]
  activity change, negative = inhibition: 9.48%
[12]
  Potency: 2.51 µM (active)
[3]
  activity change, negative = inhibition: 18.7%
[5]
  Potency: > 9.22 µM
[6]
  Potency: > 46 µM
[7]
  Potency: inactive
[13]
  Potency: inactive
[9]
  Potency: inactive
[10]
  Potency: inactive
[11]
  outcome: inactive

## Cc1ccccc1-c1cc(NCc2cccnc2)ncn1
[1]
  Potency: > 11.4 µM
[2]
  activity change, negative = inhibition: 6.3%
[12]
  Potency: 3.98 µM (active)
[3]
  activity change, negative = inhibition: 2.72%
[4]
  activity, negative = inhibition: -6.88%
[5]
  Potency: > 46 µM
[6]
  Potency: > 46 µM
[7]
  Potency: inactive
[8]
  Potency: inactive
[13]
  Potency: inactive
[9]
  Potency: inactive
[11]
  outcome: inactive

## CCNc1ncc2nc(-c3cccs3)c(=O)n(-c3ccccc3)c2n1
[1]
  Potency: > 11.4 µM
[2]
  activity change, negative = inhibition: -0.879%
[12]
  Potency: 1.58 µM (active)
[3]
  activity change, negative = inhibition: -3.13%
[5]
  Potency: > 9.22 µM
[6]
  Potency: > 46 µM
[7]
  Potency: inactive
[9]
  Potency: inactive
[10]
  Potency: inactive
[11]
  outcome: inactive

## CC(=O)NCCNc1ccnc(-c2ccccc2C)n1
[1]
  Potency: > 11.4 µM
[2]
  activity change, negative = inhibition: 12.2%
[12]
  Potency: 3.98 µM (active)
[3]
  activity change, negative = inhibition: 6.08%
[4]
  activity, negative = inhibition: 8.94%
[6]
  Potency: > 46 µM
[7]
  Potency: inactive
[8]
  Potency: inactive
[13]
  Potency: inactive
[9]
  Potency: inactive
[10]
  Potency: inactive
[11]
  outcome: inactive

## CCNc1ncc2nc(C)c(=O)n(CCOC)c2n1
[1]
  Potency: > 11.4 µM
[2]
  activity change, negative = inhibition: -1.39%
[3]
  activity change, negative = inhibition: 13.7%
[4]
  activity, negative = inhibition: -7.84%
[5]
  Potency: > 9.22 µM
[6]
  Potency: > 46 µM
[7]
  Potency: inactive
[8]
  Potency: inactive
[9]
  Potency: inactive
[10]
  Potency: inactive
[11]
  outcome: inactive

## CS(=O)(=O)Nc1cccc(-c2cc(NCc3ccccc3)ncn2)c1
[1]
  Potency: > 11.4 µM
[2]
  activity change, negative = inhibition: -7.54%
[12]
  Potency: 12.6 µM (active)
[3]
  activity change, negative = inhibition: 8.48%
[4]
  activity, negative = inhibition: -7.25%
[6]
  Potency: > 46 µM
[7]
  Potency: inactive
[8]
  Potency: inactive
[13]
  Potency: inactive
[9]
  Potency: inactive
[10]
  Potency: inactive
[11]
  outcome: inactive

## CCNc1ncc2nc(-c3ccc(Cl)cc3)c(=O)n(Cc3cccs3)c2n1
[1]
  Potency: > 11.4 µM
[5]
  Potency: > 9.22 µM
[6]
  Potency: > 46 µM
[7]
  Potency: inactive
[14]
  Potency: 0.126 µM (active)
[9]
  Potency: inactive
[10]
  Potency: inactive
[11]
  outcome: inactive
